Source: PubChem BioAssay (NCI)
About 79,000 compounds went through this panel and 15% of them were active in at least one assay; those are over-represented in the sample as a whole. Activity calls are given as the source filed them. Cut-off read from the data, not from the text of the source: active = growth inhibition above about 70%; inactive = the rest.

Columns and labels:
[1] = NCI Yeast Anticancer Drug Screen. Data for the rad50 strain (AID 155);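 note: 0% = growth of vehicle-only cultures of the same strain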; settings: S. cerevisiae rad50 strain growth inhibition, active compounds read high
How it was run: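 Readout: growth inhibition relative to vehicle-treated cultures. Compound exposure was carried out in a genetically defined yeast strain deficient in DNA damage repair.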

[2] = NCI Yeast Anticancer Drug Screen. Data for the mec2-1 strain (AID 157); settings: S. cerevisiae mec2-1 strain, active compounds read high
How it was run: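 mec2-1 yeast strain, carrying an alteration in DNA damage repair or cell cycle control, was exposed to compounds; growth inhibition was measured relative to vehicle-treated controls.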

[3] = NCI Yeast Anticancer Drug Screen. Data for the sgs1 mgt1 strain (AID 161);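 note: 0% = growth of cultures given vehicle only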; settings: S. cerevisiae sgs1 mgt1 strain, active compounds read high
How it was run: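 This yeast growth screen uses a strain with defined DNA-repair lesions; compound-treated growth is compared with vehicle-treated growth.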

[4] = NCI Yeast Anticancer Drug Screen. Data for the cln2 rad14 strain (AID 165);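 note: 0% = growth equal to vehicle treated cultures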; settings: S. cerevisiae cln2 rad14 strain, active compounds read high
How it was run: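 Yeast carrying cln2 and rad14 alterations (cell cycle control and DNA damage repair) were exposed to compounds. Growth inhibition was measured against vehicle-treated controls.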

[5] = NCI Yeast Anticancer Drug Screen. Data for the bub3 strain (AID 167); settings: S. cerevisiae bub3 mutant strain, active compounds read high
How it was run: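 Readout: yeast growth inhibition, expressed relative to vehicle-only wells. The test organism is a mutant strain from a panel with lesions in DNA repair or checkpoint genes.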

[6] = NCI Yeast Anticancer Drug Screen. Data for the mlh1 rad18 strain (AID 175); settings: S. cerevisiae mlh1 rad18 strain growth inhibition, active compounds read high
How it was run: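 Growth inhibition of the yeast strain was measured after compound exposure and expressed relative to vehicle-treated controls. The strain carries defined defects in DNA damage repair.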

[7] = at 5.0 µM (retest, dose inferred, filed as 0.5)
[8] = at 50.0 µM (retest, dose inferred, filed as 5.0)

Measured: growth inhibition

S=C(C(=S)N1CCOCC1)N1CCOCC1
inactive: [1]; [7] 14% | [1]; [8] 16% | [1]; at 50.0 µM 0.05% | [2]; [7] 12% | [2]; [8] 16% | [2]; at 50.0 µM 26.1% | [3]; [7] 19% | [3]; [8] 27% | [3]; at 50.0 µM 12.8% | [4]; [7] 15% | [4]; [8] 12% | [4]; at 50.0 µM -16.8% | [5]; [7] 22% | [5]; [8] 23% | [5]; at 50.0 µM 11.8% | [6]; [7] 16% | [6]; [8] 16% | [6]; at 50.0 µM 7.95%

COc1ccc(-c2ccccc2)cc1SCCC(=O)O
inactive: [1]; [7] 3% | [1]; [8] 15% | [2]; [7] -1% | [2]; [8] 21% | [3]; [7] 4% | [3]; [8] 32% | [3]; at 50.0 µM 48.3% | [4]; [7] -7% | [4]; [8] 17% | [5]; [7] 0% | [5]; [8] 10% | [5]; at 50.0 µM 65.2% | [6]; [7] -2% | [6]; [8] 20%
active: [1]; at 50.0 µM 79.7% | [2]; at 50.0 µM 70.5% | [4]; at 50.0 µM 77.7% | [6]; at 50.0 µM 87%

CC(=O)OCC1OC(OC2C=C(O[Si](C)(C)C)C[C@H]3C(=O)C=CC(=O)[C@@H]23)C(OC(C)=O)C(OC(C)=O)C1OC(C)=O (some centres not stated)
inactive: [1]; [7] 6% | [1]; at 50.0 µM 58.6% | [2]; [7] 1% | [2]; at 50.0 µM 59.2% | [3]; [7] 2% | [3]; at 50.0 µM 31.4% | [4]; [7] 2% | [4]; at 50.0 µM 4.5% | [5]; [7] 3% | [5]; at 50.0 µM 15.1% | [6]; [7] 3% | [6]; at 50.0 µM 54.6%
active: [1]; [8] 96% | [2]; [8] 98% | [3]; [8] 98% | [4]; [8] 88% | [5]; [8] 93% | [6]; [8] 97%

CC(=O)O[C@@H]1c2c(c3c(=O)c4cccc(O)c4c(=O)c=3c2=[N+]=[N-])[C@H](OC(C)=O)[C@@H](OC(C)=O)[C@]1(C)O
active: [1]; [7] 99% | [1]; [8] 99% | [1]; at 50.0 µM 92% | [2]; [7] 99% | [2]; [8] 99% | [2]; at 50.0 µM 93.7% | [3]; [7] 99% | [3]; [8] 99% | [3]; at 50.0 µM 93% | [4]; [7] 99% | [4]; [8] 99% | [4]; at 50.0 µM 91.3% | [5]; [7] 98% | [5]; [8] 99% | [5]; at 50.0 µM 91.4% | [6]; [7] 99% | [6]; [8] 99% | [6]; at 50.0 µM 91.6%

NCCc1ccc2oc3cc(=O)c4ccccc4c-3nc2c1
inactive: [1]; [7] 3% | [1]; [8] 22% | [1]; at 50.0 µM 45.4% | [2]; [7] -1% | [2]; [8] 30% | [2]; at 50.0 µM 24.7% | [3]; [7] 7% | [3]; [8] 46% | [3]; at 50.0 µM 43.8% | [4]; [7] 1% | [4]; [8] 8% | [4]; at 50.0 µM 28.7% | [5]; [7] 0% | [5]; [8] 30% | [5]; at 50.0 µM 56.2% | [6]; [7] 3% | [6]; [8] 41%
active: [6]; at 50.0 µM 80.8%

COC(O)C(=O)c1ccc2c(c1)CC1(C2)Cc2cc3c(cc2C1=O)CCC3 (configuration not stated)
active: [1]; [8] 99% | [2]; [8] 99% | [3]; [8] 98% | [4]; [8] 99% | [5]; [8] 99% | [6]; [8] 99%
inactive: [1]; [7] 28% | [1]; at 50.0 µM 20.2% | [2]; [7] 40% | [2]; at 50.0 µM 23.9% | [3]; [7] 33% | [3]; at 50.0 µM 52.1% | [4]; [7] 23% | [4]; at 50.0 µM 57.4% | [5]; [7] 35% | [5]; at 50.0 µM 31.6% | [6]; [7] 41% | [6]; at 50.0 µM 45.9%

C=[CH][Sn]([CH]=C)([S]c1cccc2cccnc12)[S]c1cccc2cccnc12
active: [1]; [8] 99% | [1]; at 50.0 µM 92% | [2]; [8] 100% | [2]; at 50.0 µM 91.5% | [3]; [8] 99% | [3]; at 50.0 µM 92.3% | [4]; [8] 99% | [4]; at 50.0 µM 75.5% | [5]; [8] 94% | [5]; at 50.0 µM 83.7% | [6]; [8] 99% | [6]; at 50.0 µM 91.8%
inactive: [1]; [7] 12% | [2]; [7] 16% | [3]; [7] 27% | [4]; [7] 16% | [5]; [7] 19% | [6]; [7] 18%

CC(C)C1=CC[C@H]2C(=C1)CC[C@@H]1[C@]2(C)CCC[C@@]1(C)C(=O)O
inactive: [1]; [7] -2% | [2]; [7] 15% | [3]; [7] 9% | [4]; [7] -9% | [5]; [7] -6% | [6]; [7] 7%
active: [1]; [8] 90% | [1]; at 50.0 µM 79.3% | [2]; [8] 91% | [2]; at 50.0 µM 84.5% | [3]; [8] 91% | [3]; at 50.0 µM 74.8% | [4]; [8] 92% | [4]; at 50.0 µM 87% | [5]; [8] 89% | [5]; at 50.0 µM 78.2% | [6]; [8] 90% | [6]; at 50.0 µM 77.1%

CC(C)OP(=O)(OC(C)C)/C(=N/Nc1ccc([N+](=O)[O-])cc1)NNC(=O)c1ccccc1
active: [1]; at 50.0 µM 95.2% | [2]; [8] 74% | [2]; at 50.0 µM 95.7% | [3]; at 50.0 µM 93.5% | [4]; at 50.0 µM 87.2% | [5]; [8] 74% | [5]; at 50.0 µM 94.9% | [6]; [8] 92% | [6]; at 50.0 µM 94.6%
inactive: [1]; [7] -24% | [1]; [8] 61% | [2]; [7] -12% | [3]; [7] -11% | [3]; [8] 53% | [4]; [7] -21% | [4]; [8] 67% | [5]; [7] -15% | [6]; [7] 3%
